Shiga inhibitor = inhibitors of Shiga toxin in Vero cells. Vero cells, Shiga toxin protein synthesis inhibition reporter. hit rate 9.2% among 290,000. inhibition, % at 38.7 µM. AID 2315; in the data active = inhibition mostly above about 28%, no sharp cut-off; inactive = mostly below about 43%; note: 0% is about no effect
Pf growth 48h = P. falciparum growth inhibition at 48 hours (one generation); hit rate 5.9% among 310,000; AID 504832; Potency, µM (series often up to 28.7 µM), without a hit: at the highest dose activity change, negative = inhibition, actives largely listed as inhibitors; P. falciparum luciferase growth in erythrocytes, 48 h; note: potency is the fitted concentration of half-maximal effect; % is set by controls: 0 for no effect and ±100 for the full control effect
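Luciferase-expressing parasites in RBCs, 2% Hct / 0.1% parasitemia final; RPMI 1640 + 0.5% Albumax; 37 C, 5% CO2, one generation; luminescence read-out, lower signal = inhibition.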
Pf growth 96h = P. falciparum growth inhibition at 96 hours; P. falciparum luciferase reporter growth, 96 h; Potency, µM (highest dose often 28.7 µM), for inactives: at the highest dose activity change, negative = inhibition, usual class: inhibitors; hit rate 6.9% among 320,000; AID 504834; note: potency is the fitted concentration of half-maximal effect; % is set by controls: 0 for no effect and ±100 for the full control effect
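P. falciparum expressing integrated firefly luciferase, in erythrocytes at 2% hematocrit, 0.05% parasitemia, incubated with compounds 96 h at 37 C, 5% CO2. Growth inhibition read as loss of luminescence; two-generation exposure targets delayed-death apicoplast inhibitors.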
CHX counter = affects cycloheximide protein synthesis inhibition readout, counter-screen | cell reporter, cycloheximide protein synthesis inhibition counterscreen | max response, % | hit rate 12% among 300,000 | AID 2314; in the data active = max response mostly above about 13%, no sharp cut-off; inactive = mostly below about 14%; note: read at 38.3 µM for the half of the compounds with a filed dose; 0% is about no effect
Active calls of the source: *; ? = inconclusive; / = not tested or not shown; [ ] = another dose, or the depositor's remark. Sampled rows, rich in hits. Any-hit rate of the full collection: about 21%. Unless noted, calls come from the whole dose curve; as a rule, active = well fitted inhibition curve with a large enough effect; inconclusive = small, poorly fitted or top-dose-only effect, or another doubt; inactive = no such curve, though single readings can be large or run the other way.

SMILES	Shiga inhibitor	Pf growth 48h	Pf growth 96h	CHX counter
Cc1ccc(NC(=S)Nc2ccccn2)c(C)c1	82*	58%	?	48*
Cc1ccc(NC(=S)NC(=O)c2ccc(Br)o2)c(C)c1	61*	30%	13µM*	29*
Cc1ccc(S(=O)(=O)N2CCN(c3nc(-c4ccc(F)cc4)nc4cc(Cl)ccc34)CC2)cc1	-5	/	/	2
Cc1ccc(-n2nnc3c(=O)n(CC(=O)N4CCC(C)CC4)cnc32)cc1	-3	23%	4.1µM*	9
CCN(CC)C(=O)CC(c1cc(OC)c(OC)c(OC)c1)c1c(O)cc(OC)cc1OC (configuration not stated)	1	?	?	-3
Cc1ccc(N(CCC(=O)N2CCOCC2)S(=O)(=O)c2ccccc2)cc1	/	-14%	-3%	/
CCOC(=O)C1(Cc2cccc(F)c2)CCN(CC(O)CO)CC1 (configuration not stated)	2	-8%	0%	-2
O=Cc1ccccc1OCc1ccc2c(c1)OCO2	100*	21%	?	46*
O=C(NCCCn1ccnc1)c1cc2ccccc2oc1=O	-3	14%	38%	13*
COC(=O)[C@@]12CCCN1[C@H](c1ccc(-c3ccc(OC)cc3)c(OC)c1)[C@@H]1C(=O)N(C)C(=O)[C@@H]12	/	13µM*	12µM*	/
Cc1ccc(-c2noc(CN3CCOCC3)n2)cc1	76*	87%	53%	39*
O=C(Oc1ccc2ccc(O)cc2c1)c1ccccc1Cl	44*	140%	88%	32*
COC(=O)C1=C(C)N(Cc2ccccc2)C(=O)N[C@H]1c1cccc(C(F)(F)F)c1	-4	?	?	-3
CCCCCCCCCCCCCCCCCCOC[C@H](COP(=O)([O-])OCC[N+](C)(C)C)OC	/	1%	-17%	/
COc1ccc(CCNC(=O)C/C(C)=N/NC(=O)c2ccc(N)cc2)cc1OC	27	40%	?	12*
Fc1ccc(-c2csc(N3CCC(c4ccccc4)C3)n2)cc1 (configuration not stated)	94*	99%	192%	76*
NC(=S)N/N=C/c1cccnc1	/	-10%	-12%	/
CSc1ncc(C(=O)Nc2ccc(Br)cn2)c(C)n1	56*	?	1.9µM*	23*
O=c1c2cc(-c3ccccc3)sc2ncn1/N=C/c1ccco1	83	131%	31%	37*
CCn1c(SCC(=O)NCCc2ccccc2)nc2sc3c(c2c1=O)CCN(C)C3	-8	1.7µM*	0.37µM*	-2
COc1ccc(-c2c3c(=O)n(C)c(=O)n(C)c3cn2Cc2ccccn2)cc1	42	-28%	8%	-2
O=C(Cc1ccc(Br)cc1)N1CCN(c2ccccc2O)CC1	95*	7%	/	36*
Cc1cccc(NC(=S)N(CCN(C)C)Cc2cccs2)c1	-6	19%	?	12
O=C(N/C(=C/c1cccc([N+](=O)[O-])c1)C(=O)N1CCCCCC1)c1cccs1	-67	0%	74%	14
CCOc1ccc(-c2ccc(SCC(=O)NC3CCCCC3)nn2)cc1	39	93%	107%	17*
SMILES	Shiga inhibitor	Pf growth 48h	Pf growth 96h	CHX counter
Cc1cc(N2CCCC2)nc2ccc(NC(=S)NC(C)C)cc12	10	10µM*	-24%	15
NC(=O)C1CCCN(C(=O)c2ccc3nc(Cc4cccc(Cl)c4)oc3c2)C1 (configuration not stated)	16	?	?	13
Cc1cccc(-n2c(C)cc(C)c(C#N)c2=O)c1	88*	-8%	-63%[5.75 µM]	17*
COc1ccc(C(=O)N/C(=C/c2ccc(Cl)cc2)C(=O)Nc2ccc(C(=O)O)cc2)cc1	-9	3%	?	-3
COc1ccccc1-c1cc(C(=O)NCCc2ccccc2)no1	147*	/	/	54*
CC(C)(O[C@@H]1O[C@H](CO)[C@@H](O)[C@H](O)[C@H]1O)[C@H]1Cc2cc3ccc(=O)oc3cc2O1	-7	18%	13%	-4
Cc1ccc(OCCCC(=O)Nc2ccc(S(=O)(=O)N3CCOCC3)cc2)cc1	/	?	-26%	/
Cc1cccc(NC(=O)Cn2c(=O)n(CCC(=O)NC3CCCC3)c(=O)c3ccccc32)c1	-1	4%	2.1µM*	-4
CCc1c(C(=O)NC2CCCCC2)[nH]c(C)c1C(C)=O	14	-5%	-6%	5
Cn1cnnc1Sc1cc(N2CCN(S(=O)(=O)c3ccc(Cl)c(Cl)c3)CC2)ccc1[N+](=O)[O-]	1	12µM*	-2%	-4
COC(=O)c1c(NC(=O)C2C3CCC(O3)C2C(=O)O)sc2c1CCCCCC2 (configuration not stated)	12	?	?	0
CC(=NCCc1c(C)[nH]c2ccc(C)cc12)C1=C(O)CC(c2ccccc2)CC1=O (configuration not stated)	-12	-20%	33%	-1
CCSc1nnc(NC(=O)CSc2nnc(CNC(=O)c3cc(OC)c(OC)c(OC)c3)o2)s1	-14	7%	?	-2
Cc1ccc(NC(=S)N2CCCCC2)cc1C	43*	35%	10%	20*
CCOc1ccccc1NC(=O)CN1C(=O)C(C)SC(C)C1=O (configuration not stated)	-7	?	?	-1
Cn1cnc2cc(NC(=O)c3ccco3)ccc21	79*	201%	-1%	25*
CC(C)CN(C(=O)c1ccc(S(=O)(=O)N2CCOCC2)cc1)C1CCS(=O)(=O)C1 (configuration not stated)	/	3%	26%	/
Cc1ccc(-c2nnc(Nc3ccc(CC(N)=O)cc3)c3ccccc23)cc1S(=O)(=O)NCCO	1	6.6µM*	4%	2
Cc1ccc(C)c(N2CCN(C(=O)CCS(=O)(=O)c3ccc4c(c3)CCN4C(=O)C3CC3)CC2)c1	-1	?	40%	-3
COc1ccc(/C=C/C(=O)Oc2ccc(C)cc2)cc1	40	0%	?	1
C=C(C)CNC(=S)Nc1cccc2cnccc12	13	6%	-17%	0
COc1ccc(C(=O)NCCc2ccc(F)cc2)cc1OC	25	23%	15%[5.75 µM]	27*
O=C(Nc1ccccc1)c1ccc(-c2ccccc2Cl)o1	58	143%	99%	38*
CN(Cc1ccno1)Cc1cn(Cc2ccccc2)nc1-c1ccc2c(c1)OCO2	13	?	14%	8
CCCN(CCC)c1c([N+](=O)[O-])cc(S(N)(=O)=O)cc1[N+](=O)[O-]	-26	/	/	-7
O=C(Cc1ccccc1F)Nc1nc2ccccc2[nH]1	41	5%	-5%	24*
COc1ccc(-c2cn[nH]c2-c2ccc(OCc3ccccc3)cc2O)cc1	-2	?	?	-4
CNC(=O)/C(C#N)=C/c1c(N(Cc2ccccc2)Cc2ccccc2)nc2c(C)cccn2c1=O	-11	13µM*	2.9µM*	-4
Cc1[nH]c2ccccc2c1N=Nc1cc(C(=O)O)cc(C(=O)O)c1	42	22%	52%	5
O=C1c2ccccc2C(=O)C1(O)O	/	1%	74%	/

Source: PubChem BioAssay (National Center for Advancing Translational Sciences (NCATS))
